Compounds with a hit are over-represented: about 1.1% of the library has one in this group of screens.
Pemphigus Ab inh: human desmoglein-3 autoantibody binding inhibition | P32926 | DSG3-coupled beads, scFv-anti-DSG3-GFP binding, flow cytometry; stronger effect = lower value | binding (percent of control), % at 10 µM | hit rate 0.48% among 310,000 | AID 588358;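 active = binding more than 3 SD below its plate's average and above zero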;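 also: hits lower antibody fragment binding to DSG3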
AI-2 QS modul: Vibrio harveyi AI-2 quorum sensing modulation. AID 2094. hit rate 0.4% among 300,000. activity change, % at 7.5 µM. Vibrio harveyi JMH597 AI-2 luminescence/OD600 ratio, 9 h; stronger effect = lower value; strain lacks LuxN and CqsS sensors; 0 = neutral-control median; in the data active = activity change below about -75%, passing the limit was not always enough;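 also: luminescence divided by OD600 gain over 9 h not by final OD600 alone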
NTR1 agonist: NTR1 (human) agonism; hit rate 0.17% among 330,000; NTR1-U2OS beta-arrestin-GFP spot imaging, agonist mode; P30989; activation, % at 20 µM;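 active = activation at or above 40% of the spot to cytoplasm intensity ratio, with at least 20 cells analyzed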;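 also: 0% = DMSO without peptide and 100% = 100 nM NTR1 peptide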
Target sequence (P30989 whole entry, looked up): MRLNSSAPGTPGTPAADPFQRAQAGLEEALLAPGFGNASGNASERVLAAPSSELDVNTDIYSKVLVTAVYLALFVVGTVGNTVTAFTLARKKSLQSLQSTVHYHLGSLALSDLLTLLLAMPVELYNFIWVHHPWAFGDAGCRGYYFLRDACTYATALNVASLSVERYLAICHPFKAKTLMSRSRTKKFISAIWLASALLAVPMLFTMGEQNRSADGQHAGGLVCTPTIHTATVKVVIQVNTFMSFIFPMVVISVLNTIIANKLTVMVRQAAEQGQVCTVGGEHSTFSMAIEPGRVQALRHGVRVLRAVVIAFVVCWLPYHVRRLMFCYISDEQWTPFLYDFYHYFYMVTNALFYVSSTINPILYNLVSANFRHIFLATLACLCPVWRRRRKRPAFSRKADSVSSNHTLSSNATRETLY
VLA-4 inh: inhibition in a human VLA-4 binding assay. inhibition, % (about 7 µM as worked out from the volumes in the protocol). hit rate 0.2% among 330,000. VLA-4 expressing cells, ligand binding flow cytometry. AID 2557. P13612; in the data active = inhibition above about 50%
Active calls of the source: *; nt = no result shown.

SMILES | Pemphigus Ab inh | AI-2 QS modul | NTR1 agonist | VLA-4 inh
COC(=O)C1(C)NC(c2cccc(C)c2)C2C(=O)N(c3ccccc3)C(=O)C21 (stereo unspecified) | 99.8 | nt | nt | nt
Cc1ccc(NC(=O)c2sc(N)nc2-c2ccc([N+](=O)[O-])cc2)cc1C | 62.9* | 9.7 | -1.5 | 14.7
COC(=O)c1ccc(NC(=O)c2ccc3c(c2)NC(=O)C2CCCN32)cc1 (stereo unspecified) | nt | nt | -0.3 | -3.7
COc1ccccc1CNC(=O)COC(=O)Cn1cnc2c1c(=O)n(C)c(=O)n2C | 102.7 | nt | nt | nt
COc1ccc(CC(=O)NCc2cccc(Cl)c2)cc1S(=O)(=O)N1CCOCC1 | 97.6 | nt | nt | nt
O=C(NCc1ccc(Cl)cc1)C1CCN(S(=O)(=O)c2cccnc2)CC1 | nt | -79.1* | 0.6 | -5.9
COc1ccc(C(=O)NNC(=S)NC(=O)c2cccc([N+](=O)[O-])c2)cc1 | 95.0 | -85.1* | -0.6 | 0.9
COc1ccc(/C=N/NC(=O)CNC(=O)c2cccs2)cc1 | 101.2 | -73.0 | -0.5 | 16.9
C/C(=C/CCC(C)(O)C1CC[C@@]2(C)[C@@H]3CC=C4[C@@H](CC[C@H](O[C@H]5O[C@@H](CO)[C@H](O)[C@@H](O)[C@@H]5O)C4(C)C)[C@]3(C)C(=O)C[C@]12C)CO[C@@H]1O[C@H](CO)[C@@H](O)[C@H](O)[C@H]1O (stereo partly specified) | 108.7 | nt | -1.0 | 4.2
CCC(=O)c1ccc(OCC(O)CNC2CCCC2)cc1 (stereo unspecified) | 99.3 | 20.0 | 1.0 | 10.2
O=C(Cn1cnc2c(nnn2Cc2ccc(Cl)cc2)c1=O)c1ccccc1 | 61.7* | 16.2 | 5.4 | 10.7
COc1ccc(C(=O)/C(=C/O)N=Nc2ccc(F)cc2)cc1 | -4.7* | 13.3 | 7.4 | 19.9
O=S(=O)(c1ccccc1)N1CCN(CC(O)COc2ccc3c(c2)CCC3)CC1 (stereo unspecified) | 78.7* | -43.6 | 1.6 | 11.7
O=C(C[n+]1cccc(C(=O)N/N=C/c2cccc([N+](=O)[O-])c2)c1)c1ccccc1 | 162.0 | nt | 0.0 | nt
CCCCC[C@@H]1C=C(C(=O)O)[C@H](c2ccc(Cl)c(Cl)c2)N1S(=O)(=O)c1ccc(C)cc1 | 111.4 | nt | 10.5 | 42.4
O=C(CSc1nc2nn(-c3ccccc3)c(=O)c-2c2n1CCCCC2)Nc1ccc(F)c(F)c1 | -12.1* | nt | 4.5 | -0.9
COC(=O)C[C@@H]1C[C@@H]2c3cc(NC(=O)Cc4ccncc4)ccc3O[C@@H]2[C@@H](CO)O1 | 102.8 | nt | nt | nt
CC(=O)c1sc(-c2ccccc2)cc1NS(=O)(=O)c1ccccc1 | 75.3* | -13.3 | -1.0 | 3.1
CCC[C@H]1CN(c2ccc(Br)cc2)C(=O)[C@@H]1CC(=O)Nc1ccc(OC)cc1 | 108.3 | nt | nt | nt
CCC1(c2ccccc2)NC(=O)N(CC(=O)NCc2ccc(F)cc2)C1=O (stereo unspecified) | 108.9 | -62.9 | -0.6 | 0.3
CC(C)Cn1c(N)cc(=O)n(C)c1=O | 99.7 | 16.6 | 2.1 | 61.5*
COc1ccc(C(OCC(O)CNCCc2ccc(S(N)(=O)=O)cc2)c2ccc(OC)cc2)cc1 (stereo unspecified) | 115.7 | 14.9 | 0.6 | -5.6
O=C(/C=C/c1cccs1)NC(=S)Nc1ccccc1 | 123.5 | -77.5* | 11.4 | 11.6
CC(C)CC(=O)NN(C)c1nc(-c2ccccc2)nnc1C(F)(F)F | 51.8* | 5.2 | 1.3 | 1.6
CCc1cc2cc(C)c(C)cc2nc1SCC(=O)Nc1cc(C)on1 | 59.9* | 14.9 | 11.1 | 0.5
SMILES | Pemphigus Ab inh | AI-2 QS modul | NTR1 agonist | VLA-4 inh
S=C(NCCc1ccccc1)NC1CCC(NC(=S)NCCc2ccccc2)CC1 (stereo unspecified) | 70.6* | 13.8 | 13.1 | 6.4
CCOC(=O)c1cnc2c(C)cccc2c1NCc1ccco1 | 115.1 | 17.1 | 3.8 | 0.6
CSc1ccccc1NC(=O)Nc1ccccc1 | 100.0 | 10.3 | -0.2 | 0.0
C[C@H]1[C@H](C)CC[C@]2(C(=O)O)CC[C@]3(C)C(=CC[C@@H]4[C@@]5(C)C[C@@H](O)[C@H](O)C(C)(C)[C@@H]5CC[C@]43C)[C@H]12 | 84.9* | 23.7 | 18.2 | -56.0
OC(CNCCc1ccc(C(F)(F)F)cc1)COC(c1ccccc1)c1ccccc1 (stereo unspecified) | 107.6 | -5.8 | 66.2* | -10.3
COc1ccccc1OCC(=O)N/N=C/C=C/c1ccc([N+](=O)[O-])o1 | 89.7 | -93.8* | 0.6 | -9.0
O=C1NN(c2cccc(Br)c2)C(=O)/C1=C/c1ccc(-c2cc([N+](=O)[O-])ccc2O)o1 | 82.3* | 33.6 | 10.0 | -43.1
COc1ccc(-n2c(C)cc(C(=O)CCl)c2C)cc1 | 105.0 | -86.7* | 16.5 | 25.2
CCc1ccc(OCC(=O)c2c(O)c3ccccc3oc2=O)cc1 | 49.8* | 10.4 | -0.2 | 37.1
CCCCCCCC(=O)N/N=C/c1ccc([N+](=O)[O-])o1 | 87.8 | -132.5* | 2.3 | -1.1
CCc1ccc(/C(C)=N/NC(=O)CNC(=O)/C=C/c2ccco2)cc1 | 64.2* | 11.1 | 0.6 | 0.7
CC(=O)c1cn(CC(=O)Nc2cccc(C)c2C)c2ccccc12 | 105.3 | 25.1 | -0.3 | 12.0
COc1ccccc1Oc1coc2cc(O)ccc2c1=O | 93.9 | 20.1 | -0.5 | -12.7
O=C(COC(=O)/C=C/c1ccc(Br)o1)Nc1ccc2[nH]c(=O)[nH]c2c1 | 56.7* | 35.7 | 0.7 | -26.1
CN1C(=O)N(CC(=O)Nc2ccc3c(c2)OCO3)C(=O)C12CCCCC2 | 101.3 | nt | nt | nt
COc1ccc(C2=Nn3c(nnc3-c3ccccc3F)SC2)cc1OC1CCCC1 | nt | nt | 15.8 | 3.8

Source: PubChem (several laboratories)
